According to publication PMC5540273 (PLoS ONE, 2017):
Where “and” joins values, the source holds several entries; their conditions need not be identical. Equal values may be shown once. Read-outs that look alike come from different tables or passages of the source.

Assays:
ROCK1 = details: n = 1
ROCK2 = details: n = 1
ROS1 = details: n = 1
[1] = test system: RPS6KA4(Kin.Dom.1-N-terminal); details: n = 1
[2] = test system: RPS6KA4(Kin.Dom.2-C-terminal); details: concentration: 1 μM, replicates: in singlicate; n = 1
[3] = test system: RPS6KA5(Kin.Dom.1-N-terminal); details: n = 1
[4] = test system: RPS6KA5(Kin.Dom.2-C-terminal); details: n = 1
[5] = test system: T1, RSK1(Kin.Dom.1-N-terminal); details: n = 1
T1 construct: gene RPS6KA1

[6] = test system: T2, RSK1(Kin.Dom.2-C-terminal); details: n = 1
T2 construct: gene RPS6KA1

[7] = test system: T3, RSK2(Kin.Dom.1-N-terminal); details: n = 1
T3 construct: gene RPS6KA3

[8] = test system: T4, RSK2(Kin.Dom.2-C-terminal); details: n = 1
T4 construct: gene RPS6KA3

[9] = test system: T5, RSK3(Kin.Dom.1-N-terminal); details: n = 1
T5 construct: gene RPS6KA2

[10] = test system: T6, RSK3(Kin.Dom.2-C-terminal); details: n = 1
T6 construct: gene RPS6KA2

[11] = test system: T7, RSK4(Kin.Dom.1-N-terminal); details: concentration: 1 μM, replicates: in singlicate; n = 1
T7 construct: gene RPS6KA6

[12] = test system: T8, RSK4(Kin.Dom.2-C-terminal); details: n = 1
T8 construct: gene RPS6KA6

S6K1 = details: n = 1
SBK1 = details: n = 1
SGK2 = details: concentration: 1 μM, replicates: in singlicate; n = 1
SGK3 = details: n = 1
SGK = details: concentration: 1 μM, replicates: in singlicate; n = 1
[13] = concentration: 1 μM, replicates: in singlicate
[14] = concentration: 1 μM,replicates: in singlicate, 1 µM
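Also: KINOMEscan kinase panel screen.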

## Cc1c(Cn2ccn3c(=O)cc(N4CCOCC4)nc23)cccc1C(F)(F)F [GSK2289044]
ROCK1; [13]
  %Inh: 0%
ROCK2; [13]
  %Inh: 0%
ROS1; [13]
  %Inh: 8%
[1]; [13]
  %Inh: 0%
[2]
  %Inh: 0%
[3]; [13]
  %Inh: 6%
[4]; [13]
  %Inh: 11%
[5]; [13]
  %Inh: 0%
[6]; [13]
  %Inh: 0%
[7]; [13]
  %Inh: 0%
[8]; [13]
  %Inh: 23%
[9]; [13]
  %Inh: 0%
[10]; [13]
  %Inh: 6%
[11]
  %Inh: 0%
[12]; [13]
  %Inh: 11%
S6K1; [13]
  %Inh: 0%
SBK1; [13]
  %Inh: 14%
SGK2
  %Inh: 0%
SGK3; [13]
  %Inh: 4%
SGK
  %Inh: 0%

## COc1ccc(C2=C(Nc3cccc(C(=O)O)c3)C(=O)NC2=O)cc1 [SB-390765]
ROCK1; [13]
  %Inh: 20%
ROCK2; [13]
  %Inh: 0%
ROS1; [13]
  %Inh: 14%
[1]; [13]
  %Inh: 19%
[2]
  %Inh: 17%
[3]; [13]
  %Inh: 2%
[4]; [13]
  %Inh: 9%
[5]; [13]
  %Inh: 30%
[6]; [13]
  %Inh: 7%
[7]; [13]
  %Inh: 34%
[8]; [13]
  %Inh: 8%
[9]; [13]
  %Inh: 9%
[10]; [13]
  %Inh: 2%
[11]
  %Inh: 16%
[12]; [13]
  %Inh: 30%
S6K1; [13]
  %Inh: 15%
SBK1; [13]
  %Inh: 35%
SGK2
  %Inh: 21%
SGK3; [13]
  %Inh: 22%
SGK
  %Inh: 29%

## O=C(Nc1n[nH]c2nc(-c3nccs3)c(Br)cc12)C1CC1 [SB-742251]
ROCK1; [13]
  %Inh: 36%
ROCK2; [13]
  %Inh: 24%
ROS1; [13]
  %Inh: 0%
[1]; [13]
  %Inh: 0%
[2]
  %Inh: 0%
[3]; [13]
  %Inh: 0%
[4]; [13]
  %Inh: 11%
[5]; [13]
  %Inh: 9%
[6]; [13]
  %Inh: 0%
[7]; [13]
  %Inh: 11%
[8]; [13]
  %Inh: 0%
[9]; [13]
  %Inh: 19%
[10]; [13]
  %Inh: 0%
[11]
  %Inh: 0%
[12]; [13]
  %Inh: 2%
S6K1; [13]
  %Inh: 6%
SBK1; [13]
  %Inh: 1%
SGK2
  %Inh: 12%
SGK3; [13]
  %Inh: 0%
SGK
  %Inh: 0%

## CSc1nn2c(=O)cc(N3CCOCC3)nc2n1Cc1cccc(C(F)(F)F)c1C [GSK2363608]
ROCK1; [14]
  %Inh: 98.3% and 17%
ROCK2; [14]
  %Inh: 98.9% and 0%
ROS1; [14]
  %Inh: 14% and 0%
[1]; [14]
  %Inh: 28% and 0%
[2]
  %Inh: 0%
[3]; [14]
  %Inh: 12% and 0%
[4]; [14]
  %Inh: 19% and 9%
[5]; [14]
  %Inh: 20% and 10%
[6]; [14]
  %Inh: 1% and 0%
[7]; [14]
  %Inh: 9% and 2%
[8]; [14]
  %Inh: 0% and 5%
[9]; [14]
  %Inh: 0% and 16%
[10]; [14]
  %Inh: 10% and 0%
[11]
  %Inh: 0%
[12]; [14]
  %Inh: 3% and 0%
S6K1; [14]
  %Inh: 3% and 10%
SBK1; [14]
  %Inh: 1% and 2%
SGK2
  %Inh: 0%
SGK3; [14]
  %Inh: 6% and 4%
SGK
  %Inh: 0%

## CN(C)CCN(C)C(=O)c1cc(-c2ccncc2)c(-c2ccc(Cl)c(O)c2)o1.Cl.Cl [SB-710397]
ROCK1; [13]
  %Inh: 26%
ROCK2; [13]
  %Inh: 17%
ROS1; [13]
  %Inh: 0%
[1]; [13]
  %Inh: 13%
[2]
  %Inh: 0%
[3]; [13]
  %Inh: 10%
[4]; [13]
  %Inh: 2%
[5]; [13]
  %Inh: 25%
[6]; [13]
  %Inh: 25%
[7]; [13]
  %Inh: 8%
[8]; [13]
  %Inh: 29%
[9]; [13]
  %Inh: 8%
[10]; [13]
  %Inh: 0%
[11]
  %Inh: 0%
[12]; [13]
  %Inh: 76%
S6K1; [13]
  %Inh: 15%
SBK1; [13]
  %Inh: 23%
SGK2
  %Inh: 9%
SGK3; [13]
  %Inh: 0%
SGK
  %Inh: 0%

## Fc1cc(Cl)ccc1Nc1ccnc2cc(-c3ccc(CN4CCCCC4)o3)ccc12 [GW560116]
ROCK1; [13]
  %Inh: 31%
ROCK2; [13]
  %Inh: 24%
ROS1; [13]
  %Inh: 2%
[1]; [13]
  %Inh: 0%
[2]
  %Inh: 0%
[3]; [13]
  %Inh: 0%
[4]; [13]
  %Inh: 8%
[5]; [13]
  %Inh: 0%
[6]; [13]
  %Inh: 26%
[7]; [13]
  %Inh: 0%
[8]; [13]
  %Inh: 25%
[9]; [13]
  %Inh: 0%
[10]; [13]
  %Inh: 24%
[11]
  %Inh: 0%
[12]; [13]
  %Inh: 88%
S6K1; [13]
  %Inh: 29%
SBK1; [13]
  %Inh: 2%
SGK2
  %Inh: 0%
SGK3; [13]
  %Inh: 0%
SGK
  %Inh: 3%

## O=C(Nc1ccccc1)Nc1cccc(Oc2ccc3nccn3n2)c1
ROCK1; [13]
  %Inh: 0%
ROCK2; [13]
  %Inh: 0%
ROS1; [13]
  %Inh: 0%
[1]; [13]
  %Inh: 43%
[2]
  %Inh: 0%
[3]; [13]
  %Inh: 0%
[4]; [13]
  %Inh: 0%
[5]; [13]
  %Inh: 0%
[6]; [13]
  %Inh: 0%
[7]; [13]
  %Inh: 0%
[8]; [13]
  %Inh: 32%
[9]; [13]
  %Inh: 9%
[10]; [13]
  %Inh: 14%
[11]
  %Inh: 0%
[12]; [13]
  %Inh: 0%
S6K1; [13]
  %Inh: 0%
SBK1; [13]
  %Inh: 0%
SGK2
  %Inh: 8%
SGK3; [13]
  %Inh: 9%
SGK
  %Inh: 0%

## CCn1c(-c2ccccn2)nc2cnccc21 [SB-736398]
ROCK1; [13]
  %Inh: 14%
ROCK2; [13]
  %Inh: 30%
ROS1; [13]
  %Inh: 0%
[1]; [13]
  %Inh: 13%
[2]
  %Inh: 0%
[3]; [13]
  %Inh: 15%
[4]; [13]
  %Inh: 0%
[5]; [13]
  %Inh: 65%
[6]; [13]
  %Inh: 0%
[7]; [13]
  %Inh: 15%
[8]; [13]
  %Inh: 32%
[9]; [13]
  %Inh: 5%
[10]; [13]
  %Inh: 0%
[11]
  %Inh: 1%
[12]; [13]
  %Inh: 0%
S6K1; [13]
  %Inh: 7%
SBK1; [13]
  %Inh: 0%
SGK2
  %Inh: 2%
SGK3; [13]
  %Inh: 0%
SGK
  %Inh: 3%

## COc1cccc(NC(=O)NC2CCN(c3ccnc(Nc4ccc(F)cc4)n3)C2)c1 (centres unmarked) [GSK1379721]
ROCK1; [13]
  %Inh: 0%
ROCK2; [13]
  %Inh: 5%
ROS1; [13]
  %Inh: 0%
[1]; [13]
  %Inh: 0%
[2]
  %Inh: 0%
[3]; [13]
  %Inh: 0%
[4]; [13]
  %Inh: 12%
[5]; [13]
  %Inh: 15%
[6]; [13]
  %Inh: 25%
[7]; [13]
  %Inh: 4%
[8]; [13]
  %Inh: 30%
[9]; [13]
  %Inh: 5%
[10]; [13]
  %Inh: 2%
[11]
  %Inh: 0%
[12]; [13]
  %Inh: 0%
S6K1; [13]
  %Inh: 0%
SBK1; [13]
  %Inh: 2%
SGK2
  %Inh: 0%
SGK3; [13]
  %Inh: 0%
SGK
  %Inh: 5%

## COc1ccc(CNC(=O)NC2CCN(c3ccnc(Nc4cc(OC)c(OC)c(OC)c4)n3)C2)cc1 (centres unmarked) [GSK1379748]
ROCK1; [13]
  %Inh: 20%
ROCK2; [13]
  %Inh: 31%
ROS1; [13]
  %Inh: 29%
[1]; [13]
  %Inh: 0%
[2]
  %Inh: 0%
[3]; [13]
  %Inh: 0%
[4]; [13]
  %Inh: 21%
[5]; [13]
  %Inh: 0%
[6]; [13]
  %Inh: 1%
[7]; [13]
  %Inh: 3%
[8]; [13]
  %Inh: 15%
[9]; [13]
  %Inh: 0%
[10]; [13]
  %Inh: 21%
[11]
  %Inh: 0%
[12]; [13]
  %Inh: 5%
S6K1; [13]
  %Inh: 0%
SBK1; [13]
  %Inh: 0%
SGK2
  %Inh: 0%
SGK3; [13]
  %Inh: 0%
SGK
  %Inh: 0%
